Measured values as given in PubChem BioAssay (NCI).
About 83,000 compounds went through this panel and 20% of them were active in at least one assay; those are over-represented in the sample as a whole.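 Negative percent growth values reflect cell death: -40 means 40% of the cells present at the start died, and -100 means all died.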 A number with no mark means an inactive call. Activity calls are given as the source filed them. The calls were made as follows: active = growth percent below 10; inactive = the rest.

Key:
Assay in all cases: NCI-60 one-dose screen, 48 h (100 = growth as untreated, 0 = no growth, -100 = all killed)
Conditions in all cases: 10 µM
SR leukemia = tested on: SR leukemia
OVCAR-8 ovarian = tested on: OVCAR-8 ovarian
OVCAR-5 ovarian = tested on: OVCAR-5 ovarian
OVCAR-4 ovarian = tested on: OVCAR-4 ovarian
SK-OV-3 ovarian = tested on: SK-OV-3 ovarian
IGROV1 ovarian = tested on: IGROV1 ovarian
OVCAR-3 ovarian = tested on: OVCAR-3 ovarian
HS 578T breast = tested on: HS 578T breast
NCI/ADR-RES ovarian = tested on: NCI/ADR-RES ovarian

SMILES	growth (SR leukemia)	growth (OVCAR-8 ovarian)	growth (OVCAR-5 ovarian)	growth (OVCAR-4 ovarian)	growth (SK-OV-3 ovarian)	growth (IGROV1 ovarian)	growth (OVCAR-3 ovarian)	growth (HS 578T breast)	growth (NCI/ADR-RES ovarian)
COc1ccc(C(=O)c2ccccc2CN2C(=O)c3ccccc3C2=O)cc1	91.8%	97%	109%	105%	109%	101%	105%	105%	95.5%
COc1ccc(-c2cc(-c3ccc(OC)c(OC)c3)nc(SCCCC(=O)NO)n2)cc1	15.1%	10.4%	15.9%	13.1%	-21.3% (active)	-25.1% (active)	-24% (active)	4.08% (active)	-34.7% (active)
COc1ccc(-c2nn(-c3cccc(Cl)c3)cc2-c2cc(-c3ccccc3)[nH]c(=O)c2C#N)cc1	64.8%	26.3%	94.1%	31%	-47.3% (active)	49.4%	25.8%	23.5%	37.8%
CC(C)(C)OC(=O)CN1CCc2c(sc3ncnc(N/N=C/c4ccccc4Br)c23)C1	37.6%	61.5%	92.3%	74.7%	109%	50.6%	69%	77%	71.7%
C=C/C(C)=C/C[C@]1(C)[C@H](C)[C@@H](OC(=O)CCC)[C@H](O)[C@@]23C(=C[C@H](OC)C[C@@H]12)[C@@H](OC(=O)CCC)O[C@H]3OC(C)=O	-20.2% (active)	-60.4% (active)	-41.3% (active)	-2.11% (active)	-89.7% (active)	-9.72% (active)	-86.5% (active)	–	-20.4% (active)
Nc1ccc(-c2cccs2)cc1NC(=O)c1ccc(CCCC(=O)Nc2ccc(C3CC3N)cc2)cc1 (stereo not given)	-10.5% (active)	44.9%	86.2%	93%	68%	80.9%	63%	75.5%	87.5%
Fc1ccc2[nH]cc(-c3nc(-c4ccsc4)cs3)c2c1	86.2%	–	107%	101%	80.5%	85.7%	99.8%	96.8%	80.8%
COc1ccc(-c2cc(-c3ccc(Cl)cc3)nc(SCCCC(=O)NO)n2)cc1	22.8%	8.07% (active)	24.5%	18.2%	5.99% (active)	2.96% (active)	-1.93% (active)	–	-33.6% (active)
O=c1cn[nH]c2ccc(Br)cc12	89.4%	98.8%	108%	109%	98.6%	102%	–	99.4%	105%
CCOC(=O)c1sc2ncnc(Nc3ccc4c(cnn4C(=O)Nc4ccc(C)c(Cl)c4)c3)c2c1C	79.2%	102%	110%	115%	97.3%	97.9%	117%	112%	105%
CCNc1nc(C(F)(F)F)nc2c1sc(=S)n2-c1ccccc1	83.5%	96.1%	112%	98.2%	102%	102%	–	107%	92.9%
CCn1c2ccc(O)cc2c2c(C)c3c[n+](C)ccc3c(C)c21	21.2%	32.4%	88.7%	52%	71.2%	53.8%	–	-0.0943% (active)	81%
N#Cc1c(-c2ccc(Cl)cc2)n(O)c2ccccc12	9.6% (active)	26.1%	66%	26.5%	12.9%	4.22% (active)	4.13% (active)	–	2.73% (active)
CN1CCc2c(sc3nc4n(-c5ccc(Cl)cc5)cnn4c(=O)c23)C1	120%	100%	105%	111%	91.4%	95.3%	101%	115%	104%
CCn1cc(CNc2ccc(C(=O)Nc3ccc4ccccc4c3)cc2)c(C)n1	46.2%	45%	94.4%	20.8%	11.8%	68%	55.9%	–	23.3%
CC(C)(C)OC(=O)N1CCc2c(sc3ncnc(N/N=C/c4cccc(Br)c4)c23)C1	29.4%	46.6%	70.5%	54.9%	62.2%	43.9%	–	71.2%	42.1%
Cc1cc(O)ccc1C1=NN(c2ccc(S(C)(=O)=O)cc2)C(=O)CC1	12.3%	92.3%	98.1%	98%	85%	43.5%	65.1%	86.9%	40.6%
CC(C)(C)OC(=O)CN1CCc2c(sc3ncnc(N/N=C/c4cccc5ccccc45)c23)C1	18.2%	35.6%	31.1%	54.5%	67.4%	30.1%	39.9%	21.5%	7.91% (active)
CN1CCc2c(sc3nc4n(-c5ccc(Cl)cc5)c(=O)[nH]n4c(=O)c23)C1	97.6%	–	115%	109%	96.8%	91.4%	106%	121%	99%
CCCCCCCCCCCCCCCCCC[n+]1ccc2c(C)c3c(c(C)c2c1)c1cc(O)ccc1n3CC	12.2%	7.3% (active)	42.5%	18.2%	22.2%	6.43% (active)	4.31% (active)	9.04% (active)	72.3%

SMILES	growth (SR leukemia)	growth (OVCAR-8 ovarian)	growth (OVCAR-5 ovarian)	growth (OVCAR-4 ovarian)	growth (SK-OV-3 ovarian)	growth (IGROV1 ovarian)	growth (OVCAR-3 ovarian)	growth (HS 578T breast)	growth (NCI/ADR-RES ovarian)
c1cncc(-c2csc(-c3c[nH]c4ccccc34)n2)c1	70%	95.8%	95.6%	79.1%	79.3%	68.8%	85.6%	90.6%	94.7%
IC(I)I	122%	107%	94.1%	108%	–	103%	106%	-4.06% (active)	105%
Nc1nc(-c2cccnc2)nc2c1sc(=S)n2-c1ccccc1	113%	101%	125%	128%	103%	98.1%	114%	–	93.1%
COc1ccc(-c2nn(-c3cccc(Cl)c3)cc2-c2nc(N)[nH]c(=O)c2C#N)cc1	19.3%	96.4%	94.3%	85.7%	90%	61%	106%	–	66.3%
C/C(=C/CCC(C)[C@@H]1CC[C@]2(C)C3=C(CC[C@@]12C)[C@@]1(C)CCC(=O)C(C)(C)[C@@H]1CC3)C(=O)O (stereo not given in full)	-27.8% (active)	-21.9% (active)	-75.6% (active)	-70.2% (active)	-97.5% (active)	-87% (active)	–	-37.3% (active)	-52.8% (active)
CCOC(=O)CSc1nc(-c2cc(OC)ccc2OC)cc(-c2ccc(OC)cc2)c1C#N	69.7%	–	97.3%	101%	85%	55.4%	95.4%	90.2%	81.6%
CCOC(=O)c1sc2ncnc(Nc3ccc(NC(=O)Nc4ccc(Cl)cc4)cc3)c2c1C	44.3%	38.7%	99.2%	53.4%	74.6%	92.3%	62.9%	41.4%	37.2%
Cc1ccc(-n2c(C)nn3c(=O)c4c5c(sc4nc23)CN(C)CC5)cc1	104%	–	98.8%	102%	95.1%	101%	96.7%	107%	101%
COc1ccc(-c2cc(-c3ccccc3)nc(SCCCCCCC(=O)NO)n2)cc1	21.1%	–	58.2%	76.6%	61.2%	32.2%	67.8%	54%	9.46% (active)
CCCN(CCC)C(=O)[C@H](CC)[C@@H]1CC[C@@H](C)[C@@H]([C@H](C)[C@@H](O)[C@@H](C)C(=O)[C@H](CC)C2O[C@]3(C=C[C@@H](O)[C@]4(CC[C@@](C)([C@H]5CC[C@](O)(CC)[C@H](C)O5)O4)O3)[C@H](C)C[C@@H]2C)O1 (stereo not given in full)	15.2%	15%	11.4%	7.28% (active)	3.96% (active)	17.1%	–	11.7%	-11.2% (active)
O=C(Nc1ccccc1)Nc1ncnc2c1ncn2-c1ccccc1	70.8%	55.3%	83.2%	-3.77% (active)	44.3%	78.5%	73.7%	50.1%	66.1%
C=CCN(CC=C)C(=O)[C@H](CC)[C@@H]1CC[C@@H](C)[C@@H]([C@H](C)[C@@H](O)[C@@H](C)C(=O)[C@H](CC)C2O[C@]3(C=C[C@@H](O)[C@]4(CC[C@@](C)([C@H]5CC[C@](O)(CC)[C@H](C)O5)O4)O3)[C@H](C)C[C@@H]2C)O1 (stereo not given in full)	36.9%	16%	31.9%	25.4%	4.44% (active)	10.7%	14.6%	13.4%	1.02% (active)
CCCCN(CCCC)C(=O)[C@H](CC)[C@@H]1CC[C@@H](C)[C@@H]([C@H](C)[C@@H](O)[C@@H](C)C(=O)[C@H](CC)C2O[C@]3(C=CC(=O)[C@]4(CC[C@@](C)([C@H]5CC[C@](O)(CC)[C@H](C)O5)O4)O3)[C@H](C)C[C@@H]2C)O1 (stereo not given in full)	75.1%	34.7%	39.4%	42.7%	51.9%	59.3%	31.5%	43.1%	78.2%
COc1ccc(-c2cc(-c3cc(OC)ccc3OC)nc(N)c2C#N)cc1	43.9%	39.5%	–	48.4%	62.9%	58.7%	53.7%	53.7%	52.4%
Cc1c(O)c(=O)ccn1C1CCC(CC2CCC(n3ccc(=O)c(O)c3C)CC2)CC1 (stereo not given)	41.8%	33.5%	54.5%	32.2%	49.9%	32.5%	28.3%	21.9%	83%
CC(C)(C)OC(=O)N1CCc2c(sc3ncnc(N/N=C/c4ccccc4Br)c23)C1	39.4%	71.6%	78.3%	72.9%	114%	68.6%	62.9%	–	71.6%
COc1cc2c3c(n(C4CCN(C)CC4)c(=O)c2cc1OC)-c1cc2c(cc1C3=O)OCO2	7.92% (active)	19.4%	138%	84.9%	48.7%	66.9%	–	109%	64%
C=CCn1c(SCC(=O)Nc2ccc(C(=O)/C=C/c3ccc(Cl)cc3)cc2)nnc1-c1cc(-c2ccccc2)nc2ccccc12	6.5% (active)	26.4%	90.4%	44.1%	100%	-62% (active)	63.7%	86.3%	78.9%
Cc1cn(-c2cccc(NC(=O)c3ccc(C)c(Nc4nccc(-c5cccnc5)n4)c3)c2)cn1	1.26% (active)	0.284% (active)	41.3%	-58.1% (active)	-54.2% (active)	-11.7% (active)	-33.7% (active)	-8.85% (active)	7.25% (active)
